In all, about 310,000 compounds went through this assay and about 14,000 (4.5%) showed an effect of 50% or more. Effects have a minus sign here. The full list was thinned out, with strong results kept by preference.
The compounds below were run against human ether-à-go-go-related gene (hERG) potassium channel (human, UniProt Q12809) (assay: primary screen, population patch clamp on CHO cells stably expressing hERG; higher = less effect of the substance).
Description: Briefly, Chinese hamster ovary (CHO) cells stably expressing the hERG channel were dislodged from tissue culture flasks and dispensed into PPC plates. […] During the recording, background leak currents were estimated by a 100 ms step to -80 mV from an initial holding potential of -70 mV and subtracted from the subsequent current measurement. The campaign was conducted in two phases using slight differences in recording protocol. In the first phase, the initial voltage pulse used a 100 ms step to -30 mV from a holding potential of -70 mV, a 2 s conditioning step to +25 mV, and a 2 s test step to -30 mV. During the second phase of the screen, the potential during the conditioning step was raised to +45 mV. In both phases of the campaign, a secondary voltage pulse was applied using the same parameters as the second phase initial pulse. The initial and secondary pulses were applied in the absence of compound, and upon application of 1 μM and 10 μM test concentrations. […]
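Also: peak tail current of the secondary pulse compared with the same well before compound.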

Chain of human ether-à-go-go-related gene (hERG) potassium channel (Q12809 whole entry, looked up): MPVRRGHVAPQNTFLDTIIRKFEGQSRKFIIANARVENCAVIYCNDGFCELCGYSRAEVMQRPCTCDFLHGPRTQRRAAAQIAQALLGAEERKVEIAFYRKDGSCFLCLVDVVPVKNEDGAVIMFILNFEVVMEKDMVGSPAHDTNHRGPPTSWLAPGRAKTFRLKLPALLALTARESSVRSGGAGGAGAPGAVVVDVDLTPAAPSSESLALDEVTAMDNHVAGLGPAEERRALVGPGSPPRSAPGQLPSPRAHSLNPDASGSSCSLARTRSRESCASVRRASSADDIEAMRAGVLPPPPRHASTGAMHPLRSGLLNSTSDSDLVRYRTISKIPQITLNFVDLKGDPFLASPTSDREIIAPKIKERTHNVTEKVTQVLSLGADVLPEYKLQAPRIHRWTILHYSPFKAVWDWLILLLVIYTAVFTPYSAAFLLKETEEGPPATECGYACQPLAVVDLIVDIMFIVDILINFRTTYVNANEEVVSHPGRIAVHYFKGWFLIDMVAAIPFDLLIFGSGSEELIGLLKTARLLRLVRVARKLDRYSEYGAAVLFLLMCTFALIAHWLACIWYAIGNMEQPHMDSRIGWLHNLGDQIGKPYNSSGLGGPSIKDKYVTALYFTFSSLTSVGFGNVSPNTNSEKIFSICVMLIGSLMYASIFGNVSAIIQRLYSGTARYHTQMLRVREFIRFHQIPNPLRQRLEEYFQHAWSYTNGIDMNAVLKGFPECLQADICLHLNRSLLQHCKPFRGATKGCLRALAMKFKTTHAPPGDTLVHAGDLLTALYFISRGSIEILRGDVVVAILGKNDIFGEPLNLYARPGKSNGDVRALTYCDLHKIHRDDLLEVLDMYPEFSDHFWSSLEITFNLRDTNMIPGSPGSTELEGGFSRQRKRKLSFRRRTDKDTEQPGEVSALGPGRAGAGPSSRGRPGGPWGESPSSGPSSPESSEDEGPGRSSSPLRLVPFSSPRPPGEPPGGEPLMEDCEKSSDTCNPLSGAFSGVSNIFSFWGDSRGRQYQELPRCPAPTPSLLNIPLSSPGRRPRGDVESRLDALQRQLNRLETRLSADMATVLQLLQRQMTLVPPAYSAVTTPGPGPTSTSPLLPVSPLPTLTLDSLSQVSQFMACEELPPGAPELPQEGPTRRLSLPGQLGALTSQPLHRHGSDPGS

Compound	hERG current change (%, negative = inhibition) at 10uM
CCCCc1ccc(N=N/C(C(=O)Nc2ccc(NC(C)=O)cc2OC)=C(/C)O)cc1	-50.2%
CN(C)c1ccc(C(=S)Nc2ccccc2)cc1	12.5%
Cc1cc(C)cc(NC(=O)N2C3CCCC2CC(NC(=O)C2CC2)C3)c1 (stereo not drawn)	17%
CCc1ccccc1N1C(=O)/C(=C/c2ccc(N3CCN(C)CC3)o2)C(=O)NC1=S	1.18%
COCCCNC(=O)Cn1cnc2sc(C)c(S(=O)(=O)N3CC(C)CC(C)C3)c2c1=O (stereo not drawn)	-0.637%
COc1ccccc1CCN1CCCC(CN(C)C(=O)c2ccc3nc[nH]c3c2)C1 (stereo not drawn)	12.1%
O=C(CSc1ncccn1)Nc1ccccc1	3.55%
O=C(Nc1ccc(F)cc1F)C1CCCN(c2ncnc3c2nc2n3CCCCC2)C1 (stereo not drawn)	-62%
CC(C)N1CCN(Cc2ccc3nsnc3c2)CC1CCO (stereo not drawn)	8.66%
Cc1ccc(Sc2c(C)nn(C(=O)C3CC3)c2C)cc1	11.6%
CC1(C)CC(=O)/C(=C(\O)CCCN2C(=O)c3ccccc3C2=O)C(=NCCO)C1	11.7%
COc1ccc2c(c1)cc1n2CCN=C1NN.Cl.O	2.89%
COc1ccc(OCC#CCN2CCC(C)CC2)cc1.O=C(O)C(=O)O	-11.4%
Cc1ccc(CSc2ccc3nnc(-c4cccnc4)n3n2)cc1	-79.3%
CC1(C)Oc2ccc3ccc(=O)oc3c2C(/C=N/O)=C1Cl	14.7%
O=C(CCc1ccccc1)Nc1ccnn1C1CCN(Cc2ncc[nH]2)CC1	19%
Cc1ccc(S(=O)(=O)Cc2ccc(C(=O)N3CCC(C(N)=O)CC3)o2)cc1	30.7%
C=CCNC(=O)CSc1nnc(-c2cccs2)o1	-0.265%
O=S(=O)(Nc1nc2ccccc2nc1NCC1CCCO1)c1ccc(F)cc1 (stereo not drawn)	-1.06%
CC(C)Cc1nc(SCc2cccnc2)c2c(=O)n(C)c(=O)n(C)c2n1	-8.32%
COc1ccccc1N1CCN(C(=O)CCn2c(=O)[nH]c3ccsc3c2=O)CC1	8.71%
Cc1cccc2cc(CN(Cc3ccccc3)C(=S)NCCCN(C)C)c(=O)[nH]c12	-38%
COCCN(CC(=O)Nc1cc(Cl)ccc1-n1cncn1)Cc1nc2ccccc2c(=O)[nH]1	-43%
Cc1c(Cl)cccc1NC(=O)COC(=O)c1c2c(nc3ccccc13)CCN(Cc1ccccc1)C2	2.82%
CCOc1ccccc1N(CC(=O)NC1CCCCC1)C(=O)CCC(=O)Nc1cc(C)ccn1	3.35%
COc1ccc(CCN(C(=O)c2ccc(F)cc2)C2=CC3CCC(C2)N3C)cc1OC.Cl (stereo not drawn)	-46.6%
Cc1ccc(NC(=O)Cn2nnc(-c3ccccc3NC(=O)c3cccs3)n2)cc1	21.7%

Compound	hERG current change (%, negative = inhibition) at 10uM
COc1cc(NC(=O)c2ccnnc2)cc(C(=O)Nc2cccc(C(F)(F)F)c2)c1	-52.8%
Cl.NS(=O)(=O)c1ccc(CCNCc2cc(Br)ccc2OCc2ccccc2F)cc1	-75.9%
CC(Oc1ccc2c(-c3ccccc3)cc(=O)oc2c1)C(=O)NCc1ccccn1 (stereo not drawn)	-50.9%
CC(=O)C[C@H]1c2cc(C(F)(F)F)ccc2S(=O)(=O)N1C1CCCC1	-12.1%
Cc1ccccc1N1C(=O)C(Oc2ccc(Cl)cc2)C1CNCCCOC(C)C (stereo not drawn)	-53.4%
N=c1c2c(-c3ccccc3)c(-c3ccccc3)n(Cc3ccco3)c2ncn1Cc1ccccc1	-69.3%
CCCC(=O)Nc1ccc2c(c1)nc(CCN1CCCCC1)n2C	-4.96%
CCN(CC)S(=O)(=O)c1ccc(NC(=O)CO/N=C(\N)c2ccccc2)cc1	-16.6%
CCOC(=O)c1ccc2nc(C)cc(Nc3cccc(C(=O)O)c3)c2c1	5.41%
CSc1ccccc1NS(=O)(=O)c1cccc2nonc12	1.51%
CC(C)(C)N(NC(=O)OCc1ccccc1)C(=O)c1ccccc1Cl	-17.5%
COc1ccccc1N1CCN(C(=O)c2ccc(Br)s2)CC1.Cl	-46.3%
COc1ccccc1NC(=O)CSc1nnc(C)n1Cc1ccccc1	-34.5%
COc1ccc(C(=O)C2CCCN(C(=O)c3ccoc3C)C2)cc1F (stereo not drawn)	-6.04%
Cc1ccc(S(=O)(=O)Nc2ccc3cn[nH]c3c2)c(C)c1	-18.1%
O=C(c1ccc(F)cc1)C1CCN(C(=O)c2ccncc2)CC1	-22.4%
CCOc1ccc(CNC(=S)NCc2ccc(OCC)cc2)cc1	15.2%
Cc1ccc(NC(=O)C2CCCC2)cc1Cl	-2.92%
Cc1ccc(C(OCCN(C)C)c2cccc(C(F)(F)F)c2)cc1.O=C(O)/C=C\C(=O)O (stereo not drawn)	-58.6%
Cc1noc(C)c1S(=O)(=O)N1CCC(C(=O)c2ccccc2)CC1	-43%
OC(COc1ccc(Cl)cc1Cl)Cn1ccnc1 (stereo not drawn)	9.67%
CCOc1ccc(N2C(=O)CSC23CCCCC3)cc1	-3.56%
COc1ccc(OC)c(-n2nnnc2SCC(=O)NCCc2ccccc2)c1	-20.3%
CC(=O)C(=Nc1ccccc1Cl)NNc1ccc(Cl)cc1	17.3%
Cc1ccc(NC(=O)/C(=C/c2ccncc2)NC(=O)c2ccccc2)cc1	-9.82%
O=C(CN1CCN(Cc2ccccc2)CC1)N/N=C/c1cccnc1	-12.8%
O=C(NCc1cccnc1)/C(=C/c1ccc(Cl)cc1)NC(=O)c1ccccc1	-68.5%
